# Records with an inconclusive call do not appear. A call without a number means that no potency is given here. A number with no mark means an inactive call. The source made the active and inactive calls. Calls follow the shape of the dose curve; as a rule, active = well fitted cell-killing curve with a large enough effect; inconclusive = small, poorly fitted or top-dose-only effect; inactive = no such curve, though single readings can be large or run the other way.
# Assay: qHTS of pediatric cancer cell lines to identify multiple opportunities for drug repurposing: Primary screen for OHS-50 cells (AID 1347103); also: nearly all actives have a fitted effect of over 40% in size
# Conditions: OHS-50 osteosarcoma viability, CellTiter-Glo luminescence, 48 h; series mostly up to 57.3 µM
# Text: Drug repurposing or repositioning has been offered as a strategy for drug development in oncology programs. This approach has special potential for childhood cancers and other rare or orphan diseases, where the expected return on new drug development has been a disincentive to pharmaceuticals.
# In this project we exploit the poly-pharmacology of drugs to discover new indications via phenotypic screening of a panel of 19 well-characterized cell lines derived from solid tumors seen in children and adolescents. The goal is to identify approved drugs with previously unrecognized anticancer properties that has the potential to reveal new mechanisms and biological processes involved in carcinogenesis or drug resistance. We employed a titration-based paradigm (quantitative high-throughput screening or qHTS), where all compounds were tested at multiple concentrations for their effect on cell viability. Concentration-response curves (CRCs) were derived directly from the primary screen, and both potency and efficacy values were used to identify compounds with robust bioactivity profiles. We screened the NIH Chemical Genomics Center (NCGC) Pharmaceutical Collection (NPC) and Mechanism Interrogation Plate (MIPE) small molecule collections of approved and investigational compounds against these cell lines; and measured metabolically active cells after 48 hours of compound treatment as a proxy for cell viability.
# Assay Submitter: Nathalia J. Martinez, National Center for Advancing Translational Sciences, National Institutes of Health, Rockville, MD, USA; email: natalia.martinez@nih.gov
# [1] Shen, M et al. Quantitative high-throughput phenotypic screening of pediatric cancer cell lines identifies multiple opportunities for drug repurposing. Oncotarget 2017 Dec 19;9(4):4758-4772. PMID 29435139.
# The cells were obtained from University of North Carolina (UNC), Pediatric Preclinical Testing Program (PPT), and Coriell Institute (CI).
# qHTS cell viability assay:
# Cells were assayed in growth media at a density of 500-1,000 cells/well. Five microliters of cells were dispensed into 1,536-well, white, solid-bottom, TC-treated plates (Greiner Bio One) using a multidrop dispenser and incubated at 37 degrees C, 5% CO2, under a humidified atmosphere for 5 hours. Twenty-three nanoliters of compounds and controls (neutral control DMSO or positive control bortezomib at final concentration of 2.3 µM) were subsequently transferred by Kalypsys pintool. For primary screens, the MIPE collection was tested at 11-point dilutions (final concentrations range from 0.78 nM to 46 µM) and the NPC collection at 8-point dilutions (final concentrations range from 0.59 nM to 46 µM). Compounds tested in follow-up screens were assayed at 11-point dilutions. Cells were incubated for 48 hours, followed by addition of 3 µL of CellTiter-Glo (Promega). After a 15 min incubation at room temperature, samples were analyzed for luminescence intensity using a ViewLux High-throughput CCD imager equipped with clear filters.
# Potency is read from the fitted curve at half-maximal effect.
Structure (SMILES),Potency,"activity change, negative = cytotoxic"
Nc1c2c(nc3ccccc13)CCCC2O (stereo not given),inactive,
CCCCNc1c(C(=O)OCC)c(C)nc2c1cnn2CC,34.7 µM (active),
N[C@@H](COP(=O)(O)O)C(=O)O,inactive,
CCCNC(C)C(=O)Nc1ccccc1C (stereo not given),inactive,
O=C(O)CN(CCN(CC(=O)O)CC(=O)O)CCN(CC(=O)O)CC(=O)O,inactive,
CC(C)NNC(=O)c1ccncc1,inactive,
CCN1CCC[C@H]1CNC(=O)c1c(O)c(Cl)cc(Cl)c1OC,inactive,
NC(=O)c1cn(Cc2c(F)cccc2F)nn1,inactive,
CNC1(C)C2CCC(C2)C1(C)C (stereo not given),inactive,
COCCc1ccc(OCC(O)CNC(C)C)cc1 (stereo not given),inactive,
CC(=O)Oc1cc(C(C)C)c(OCCN(C)C)cc1C,inactive,
CC(C)(C)NCC(O)c1cc(O)cc(O)c1 (stereo not given),inactive,
NS(=O)(=O)c1cc2c(cc1Cl)NC(C1CC3C=CC1C3)NS2(=O)=O (stereo not given),inactive,
C[C@]12CCC(=O)C=C1CC[C@@H]1[C@@H]2C(=O)C[C@@]2(C)[C@H]1CC[C@]2(O)C(=O)CO,inactive,
COC(=O)[C@@H](N)Cc1ccc(O)c(O)c1,inactive,
NC(=Nc1ccccc1)Nc1ccccc1,inactive,
C[N+](C)(C)CCOC(N)=O,inactive,
NCCCNCCSP(=O)(O)O,,5.02% [at 11.5 µM]
CN1CCN(CC(=O)N2c3ccccc3C(=O)Nc3cccnc32)CC1,,7.59% [at 6.18 µM]
Cc1cc(C)c(/C=C2\C(=O)Nc3ccccc32)[nH]1,15.5 µM (active),

Structure (SMILES),Potency,"activity change, negative = cytotoxic"
C[C@@H](O)[C@H]1C(=O)N2C(C(=O)O)=C(SCCN=CN)C[C@H]12,inactive,
CCn1ccnc1CC1COc2ccccc2O1 (stereo not given),inactive,
C[C@H](CS)C(=O)N1CCC[C@H]1C(=O)O,inactive,
NC(=O)c1ncn([C@@H]2O[C@H](CO)[C@@H](O)[C@H]2O)c1O,inactive,
FC(F)(F)c1ccccc1-n1ccnc1,inactive,
C[n+]1cc2c3c(ccc2c2ccc4cc5c(cc4c21)OCO5)OCO3,2.13 µM (active),
O=C1NCN(c2ccccc2)C12CCN(CCCC(c1ccc(F)cc1)c1ccc(F)cc1)CC2,15.5 µM (active),
CC(=O)[C@]1(O)Cc2c(O)c3c(c(O)c2[C@@H](O[C@H]2C[C@H](N)[C@H](O)[C@H](C)O2)C1)C(=O)c1ccccc1C3=O,1.1 µM (active),
C(=C\c1ccccc1)/CN1CCN(C(c2ccccc2)c2ccccc2)CC1,27.6 µM (active),
O=C(CCNNC(=O)c1ccncc1)NCc1ccccc1,inactive,
CN(C)CCOC(=O)COc1ccc(Cl)cc1,inactive,
Cc1cccc(C)c1NC(=O)C(C)N (stereo not given),inactive,
COc1ccc([C@@H]2Sc3ccccc3N(CCN(C)C)C(=O)[C@@H]2OC(C)=O)cc1,inactive,
CC(C)[N+](C)(CCOC(=O)C1c2ccccc2Oc2ccccc21)C(C)C,inactive,
Cc1nc2sccn2c(=O)c1CCN1CCC(=C(c2ccc(F)cc2)c2ccc(F)cc2)CC1,27.6 µM (active),
CC(C)(C)c1ccc(C(=O)CCCN2CCC(OC(c3ccccc3)c3ccccc3)CC2)cc1,15.5 µM (active),
Brc1c(NC2=NCCN2)ccc2nccnc12,inactive,
CCCC(C(=O)OCCN(CC)CC)(c1ccccc1)c1ccccc1,30.9 µM (active),
CC(=O)OC(C)C[N+](C)(C)C (stereo not given),inactive,
Cc1ccc(Cl)c(Nc2ccccc2C(=O)O)c1Cl,inactive,

# — PubChem BioAssay (NCATS)
